Screening results from PubChem.
A selection: hits, their analogues and other compounds. The true share with any hit is near 7.3%.
Tau fibril ThT: tau fibrillization inhibition (ThT binding); P10636; recombinant tau K18 P301L, heparin-induced fibrillization, ThT fluorescence; Potency, µM (titrated, usually from 57.4 µM), for inactives: top-dose activity, negative = inhibition, usual class: inhibitors; 2.1% of 270,000 active; AID 1460; note: nearly all actives have a fitted effect of over 55% in size
Target sequence (P10636 561-689 P618L limits assumed): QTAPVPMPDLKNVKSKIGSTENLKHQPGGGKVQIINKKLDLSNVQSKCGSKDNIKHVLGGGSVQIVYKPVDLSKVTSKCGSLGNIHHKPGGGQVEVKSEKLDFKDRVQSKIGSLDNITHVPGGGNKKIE
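Aggregation was driven by heparin (20 uM final) acting on recombinant tau […] bearing P301L in 100 mM sodium acetate pH 7; fibrils were detected with Thioflavin T.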
Tau fluor cs: counter-screen for tau fibril formation inhibitors; tau K18 P301L (four-repeat tau fragment) Alexa594 fluorescence, heparin fibrillization; Potency, µM (top dose mostly 57.7 µM), inactives show top-dose activity change, negative = decrease; 0.93% of 280,000 active; AID 1463; note: nearly all actives have a fitted effect of over 55% in size
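Human K18 P301L tau (15 uM unlabeled plus 0.24 uM Alexa 594-labeled, final) in 100 mM sodium acetate pH 7 was mixed with compound and 20 uM heparin and incubated 6 hr at 37 C.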
Tau FP inhib: tau fibrillization inhibition (FP) | K18 P301L tau heparin fibrillization, Alexa594 FP, 6 h | P10636 | 0.39% of 280,000 active | Potency, µM (titrated, usually from 57.7 µM), without a hit: top-dose activity, negative = inhibition, actives largely listed as inhibitors; note: nearly all actives have a fitted effect of over 55% in size
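Human tau K18 […] P301L fragment, 15 uM unlabeled plus 0.24 uM Alexa 594-labeled tau (final), with compound and 20 uM heparin in 100 mM sodium acetate pH 7; 6 hr at 37 C, then Alexa 594 FP read.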
Gal4-VP16 FLuc: Gal4-VP16 reporter inhibition counter-screen; Drosophila S2 Gal4-VP16 UAS-luciferase, luminescence, 20 h; Potency, µM (top dose mostly 53.6 µM), inactives show at the highest dose activity, negative = inhibition, hits mostly inhibitors; AID 2546; 3.5% of 310,000 active;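 note: Gal4-VP16 expression switched on by copper sulfate through the metallothionein promoter; nearly all actives have a fitted effect of over 50% in size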
RORgamma inh: inhibitors of mouse ROR gamma transcriptional activity | Drosophila S2 Gal4-RORgamma UAS-luciferase reporter, 20 h | P51450 | 5.4% of 310,000 active | Potency, µM (titrated, usually from 53.6 µM), for the others: at the top dose activity change, negative = inhibition, usual class: inhibitors; note: nearly all actives have a fitted effect of over 60% in size
Target sequence (P51450 whole entry, looked up, the tested form may be a part): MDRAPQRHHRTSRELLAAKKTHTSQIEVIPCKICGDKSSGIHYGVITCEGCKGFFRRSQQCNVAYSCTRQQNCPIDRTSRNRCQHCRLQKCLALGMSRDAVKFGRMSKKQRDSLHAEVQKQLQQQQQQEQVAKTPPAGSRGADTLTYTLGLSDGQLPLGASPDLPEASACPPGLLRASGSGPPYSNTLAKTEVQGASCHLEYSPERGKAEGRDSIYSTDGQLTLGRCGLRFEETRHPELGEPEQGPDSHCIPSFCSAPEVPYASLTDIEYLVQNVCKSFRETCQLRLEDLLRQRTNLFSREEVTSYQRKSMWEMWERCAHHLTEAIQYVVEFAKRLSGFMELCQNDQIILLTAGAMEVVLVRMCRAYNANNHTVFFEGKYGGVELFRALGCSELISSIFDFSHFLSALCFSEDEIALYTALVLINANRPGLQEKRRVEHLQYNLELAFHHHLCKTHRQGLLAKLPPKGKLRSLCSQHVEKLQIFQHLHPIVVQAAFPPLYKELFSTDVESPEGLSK
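Compounds are pin-transferred onto Drosophila Schneider cells expressing a copper-inducible Gal4–ROR gamma transactivation domain fusion. After 1 hr, copper sulfate is added to 700 uM final; luciferase is read 20 hr later.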
* hit, by the source's call; u = inconclusive; x = no result given; ! = not confirmed by another sample; [ ] = remark or other dose. Calls come from the whole dose curve; as a rule, active = well fitted curve in the direction sought with a large enough effect; inconclusive = small, poorly fitted or top-dose-only effect, or another doubt; inactive = no such curve, though single readings can be large; an effect the other way counts as inactive or inconclusive. % is set by controls: 0 for no effect and ±100 for the full control effect; potency is the fitted concentration of half-maximal effect.

SMILES	Tau fibril ThT	Tau fluor cs	Tau FP inhib	Gal4-VP16 FLuc	RORgamma inh
O=C(NC1(C(F)(F)F)C(=O)Nc2c1c(=O)[nH]c(=O)n2-c1ccc(Cl)cc1)c1ccccc1F (configuration not stated)	12.3%	10.0%	3.0%	x	x
COc1ccc(Nc2c3c(nc4ccc(NC(=O)/C=C/c5cccc(OC)c5OC)cc24)CCCC3)cc1OC	14.1µM*	u	8.4%	x	x
COc1cc2cc3c(N)c(C(=O)Nc4sc(C)c(C)c4C#N)sc3nc2cc1OC	5.01µM*	-26.9%	8.4%	-21.3%	-2.4%
O=C(CCSCc1cccc(Cl)c1)NCc1ccccc1Cl	-11.5%	-24.6%	-4.8%	x	x
COc1ccccc1-c1noc2ncnc(Nc3ccc4c(c3)OCO4)c12	x	x	x	5.5%	-15.3%
CCCCc1c(C)nn(-c2nnc3c4ccccc4n(C)c3n2)c1C	u	-12.3%	1.3%	7.08µM*	0.794µM*
COc1cc(-c2n[nH]c(=S)n2/N=C/c2cccn2C)cc(OC)c1OC	-8.6%	-15.6%	-0.9%	-1.6%	-14.5%
COC(=O)CCc1sc(Nc2ccccc2)nc1-c1ccc(OC)cc1	u	15.8µM*[quencher]	12.8%	-9.3%	-28.3%
Cc1nn(-c2ccccc2)c(Cl)c1/C=C1\SC(=S)N(CCCCCC(=O)O)C1=O	u	4.6%	20.1%	-1.9%	-5.9%
CCCN1Cc2cccc(C(=O)Nc3ccc(C(C)=O)cc3)c2C1=O	1.4%	6.4%	3.9%	x	x
CCCCn1c(N)c(C(=S)NC(=O)CC(C)C)c(=O)n(C)c1=O	-17.0%	-14.3%	2.5%	1.12µM*	1.12µM*
Cn1nnc(NC(=S)NC(=O)c2ccco2)n1	-3.3%	-6.7%	9.6%	10µM*	u
CC1C(=O)Nc2ccccc2N1C(=O)c1ccc(F)cc1 (configuration not stated)	x	x	x	1.1%	21.0%
CCCn1c(C)nc2c(N3CCOCC3)nc(C)nc21	1.3%	-6.7%	3.6%	-2.9%	-22.7%
COc1ccc(NC(=S)N2CCN(C(c3ccccc3)c3ccccc3)CC2)c(OC)c1	-7.9%	-20.0%	u	u	5.01µM*
C=CCn1cc(/C=N/Nc2nc3ccccc3[nH]2)c2ccccc21	7.94µM*	11.2µM*[quencher]	1.3%	7.08µM*	4.47µM*
CC(C)NC(=S)N/N=C/c1c[nH]c2ccccc12	u	u	u	1.41µM*	3.55µM*
COCCNC(=O)CSc1nc(-c2ccccc2)[nH]c1-c1ccc(OC)cc1	-9.3%	-14.8%	u	x	x
Cc1ccccc1-c1noc(N)c1C#N	-1.8%	2.5%	-4.2%	u	5.62µM*
C(=N\Nc1nc2ccccc2s1)/c1ccccn1	u	-28.5%	5.0%	-94.6%	0.1µM*
COc1ccc(OC)c(/C=N/c2c(-c3ccc(O)c(OC)c3)nc3ccccn23)c1	u	-8.1%	3.6%	1.6%[10 µM]	0.7%
O=c1c2c3n(c(=S)nc2[nH]n1-c1ccccc1)CCCCC3	u	-17.4%	-0.2%	u	12.6µM*
O=S(=O)(c1ccccc1)N1N=C(c2ccc(O)cc2)CC1c1ccco1 (configuration not stated)	x	x	x	20µM*	-19.7%
Oc1ccc2ccccc2c1N=Nc1ccc(F)cc1	u	-15.9%	-8.6%	0.6%	-18.1%
CSCc1cc(N2CCCC2)nc(-c2ccccc2)n1	4.4%	-5.2%	1.4%	10.0%	u
SMILES	Tau fibril ThT	Tau fluor cs	Tau FP inhib	Gal4-VP16 FLuc	RORgamma inh
Cc1ccc(NC(=S)NCc2ccc3c(c2)OCO3)c(C)c1	-7.9%	-8.7%	-2.3%	-3.2%[0.365 µM]	u
CN(C)S(=O)(=O)c1ccc(-c2csc(N/N=C/c3ccco3)n2)cc1	u	u	10.1%	u	-58.4%
S=C(N/N=C1\CCc2ccccc21)NC1CCCCC1	-3.5%	-5.6%	0.7%	5.62µM*	1µM*
CCCNC(=S)NC1CCCC1	0.5%	-4.4%	7.6%	u	11.2µM*
COc1ccc(C2N(c3ccccc3)CCN2c2ccccc2)cc1O	u	14.1µM*[quencher]	9.6%	10.6%	0.9%
COc1cccc(/C=C2/SC(=S)N(CCCC(=O)Nc3ccc(O)cc3)C2=O)c1	x	x	x	0.355µM*	0.355µM*
CN(C)CCN(Cc1ccco1)C(=O)c1cc2c(s1)-c1ccccc1OC2	-8.9%	-8.8%	2.2%	x	x
Oc1ccc2ccccc2c1/C=N/c1nc2c(s1)CCCC2	31.6µM*	u	u	u	u
COc1ccc(C(=O)NC2=NCCS2)cc1S(=O)(=O)N1CCCCC1C (configuration not stated)	-14.8%	-14.4%	-2.9%	-2.3%	14.1µM*
CCOc1ccc(C(=O)OCc2cc(=O)n3nc(C4CCCCC4)sc3n2)cc1	u	-9.7%	-11.9%	x	x
Cc1ccc2[nH]c(=O)c3cc(C(=O)NCCCN4CCC(C)CC4)sc3c2c1	-0.1%	-8.5%	-8.1%	x	x
CCCCC1=CC2=C(c3ccco3)C(=O)C(C)(OC(=O)c3ccc(OC)cc3)C(=O)C2=CN1CC1CC1 (configuration not stated)	15.8µM*!	u	4.2%[11.6 µM]	-9.6%	-17.4%
NC(=O)C1CCN(c2oc(/C=C/c3ccccc3)nc2S(=O)(=O)c2ccccc2)CC1	x	x	x	8.7%	8.4%
CC(C)NC(=O)N1CC2(CCN(C(=O)c3ccco3)CC2)C1	x	x	x	-1.0%	-7.7%
CC(/C=N/N1C(=O)CSC1=S)=C\c1ccccc1	u	-18.2%	-5.5%	4.8%	11.2µM*
O=c1c(O)c(-c2cccs2)oc2ccccc12	-17.5%	-5.6%	7.7%	0.0%[0.365 µM]	22.4µM*
COc1cc(/C=C2/C(=O)ON=C2c2ccccc2)ccc1O	-2.5%	-0.5%	12.6%	-89.0%	-14.6%[10 µM]
c1ccc(-c2noc(C3CCC3)n2)nc1	x	7.9%	2.6%	16.3%	4.5%
O=C(NC(=S)N1CCN(Cc2ccc3c(c2)OCO3)CC1)c1cccc(Br)c1	-9.0%	-15.3%	0.5%	0.631µM*	0.562µM*
Oc1ccc(Nc2nc(-c3ccccc3F)nc3ccccc23)cc1	x	x	x	0.7%	-3.7%
O=C1CN(C(=O)c2ccc(S(=O)(=O)N3CCCC3)cc2)C(c2ccc(F)cc2)c2cc(Br)ccc2N1 (configuration not stated)	-5.9%	-11.7%	2.8%	x	x
CCCn1c(/C=N/Nc2nc3ccccc3[nH]2)nc2ccccc21	u	u	u	3.16µM*	2µM*
C=CC1=C2C=C(C3CC3)N(C3CCCC3)C=C2C(=O)C(C)(OC(=O)c2ccco2)C1=O (configuration not stated)	-5.9%[11.5 µM]	-2.8%[11.6 µM]	0.2%[11.6 µM]	x	x
Brc1ccc(/C=C/C=N/Nc2nc3ccccc3s2)cc1	2.7%	3.6%	5.1%	-2.6%	28.2%
C=CCOc1ccc(-c2n[nH]c(=S)o2)cc1	u	-8.5%	8.7%	-21.9%	11.2µM*
